Most compounds without a hit are left out; they make up all but 2.3% or so of the library.
CHO-K1 Ca PAM: nonselective calcium activators in parental CHO-K1 cells, primary screen, counter-screen for M1 PAM project, cell-based, Fluo-8 calcium fluorescence, full deck, 1536-well; ATP EC20; 0% at ATP EC20, 100% at ATP max; activation, % at 3 µM; 360,000 compounds, 0.02% hits; AID 602247, 2012;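 active means activation above the run cutoff, the mean activation of all test compounds plus 3 SD, cut at about 40% in these data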;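 further: peak over basal fluorescence ratio in a 140 s read after ATP addition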
CHO-K1 Ca antag: nonselective inhibitor or artifact in parental CHO-K1 cells | AID 602250 | ATP-induced calcium, Fluo-8 fluorescence | 360,000 compounds, 0.6% hits | inhibition, % at 3 µM;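 active means inhibition above a per-plate cutoff, the plate's mean sample inhibition plus 3 SD, cut at about 24% in these data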
M1 ag parental: counter-screen for M1 agonists: effect in parental CHO-K1 cells; Fluo-8 calcium fluorescence; scaled to maximal ATP response, vehicle zero; activation, % at 3 µM; 360,000 compounds, 0.48% hits; AID 602248, 2012; in the data active means activation above about 15%;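 further: untransfected CHO-K1 host cells lacking M1 receptor as counterscreen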
CHRM1 agonist: human M1 muscarinic receptor agonists, primary screen, Fluo-8 calcium fluorescence, CHO-K1 cells, HTS; Muscarinic acetylcholine receptor M1 (Homo sapiens), P11229; CHO-K1 hM1, agonist mode; 0% DMSO, 100% acetylcholine EC100; activation, % at 3 µM; 360,000 compounds, 0.33% hits;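 active means activation above the run's mean compound activation plus 3 SD, cut at about 16% in these data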;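 further: peak over basal fluorescence ratio within a 140 s kinetic read after compound addition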
Target sequence (P11229 whole entry, looked up): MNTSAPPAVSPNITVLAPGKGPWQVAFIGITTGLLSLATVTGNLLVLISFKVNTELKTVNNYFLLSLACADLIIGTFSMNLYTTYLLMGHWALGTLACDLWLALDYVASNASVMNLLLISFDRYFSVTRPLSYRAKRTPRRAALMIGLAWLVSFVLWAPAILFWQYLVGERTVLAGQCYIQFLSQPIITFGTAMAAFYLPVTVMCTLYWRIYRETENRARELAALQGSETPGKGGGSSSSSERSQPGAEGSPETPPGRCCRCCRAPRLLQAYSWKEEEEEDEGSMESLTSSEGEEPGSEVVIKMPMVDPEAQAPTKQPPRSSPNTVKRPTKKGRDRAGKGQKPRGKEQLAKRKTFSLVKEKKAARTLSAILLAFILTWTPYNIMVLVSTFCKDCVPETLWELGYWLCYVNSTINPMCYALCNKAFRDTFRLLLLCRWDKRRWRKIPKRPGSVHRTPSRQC
CHRM1 PAM: human M1 muscarinic receptor positive allosteric modulators, primary screen, CHO-K1 cells, Fluo-8 calcium fluorescence, 1536-well; Muscarinic acetylcholine receptor M1 (Homo sapiens), P11229; CHO-K1 hM1, ACh EC20; 0% = ACh EC20, 100% = maximal ACh; activation, % at 3 µM; 360,000 compounds, 0.088% hits; AID 588819, 2011; in the data active means activation above about 19%, passing the limit was not always enough
M1 antag: human M1 muscarinic receptor antagonists, primary screen, CHO-K1 cells, Fluo-8 calcium fluorescence, 1536-well; Muscarinic acetylcholine receptor M1 (Homo sapiens), P11229; inhibition, % at 3 µM; 360,000 compounds, 1.3% hits; CHO-K1 hM1, ACh EC80 antagonist;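 active means percent inhibition above its own plate's cutoff, namely the mean of that plate's compound wells plus 3 SD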;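 further: peak over basal fluorescence ratio during 140 s after agonist addition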
Of the large screens only hits and unclear results are named; the others gave an inactive call.

O=C(Nc1cccc(Br)c1)Oc1cccc2cccnc12	M1 antag 43
Cc1nn(Cc2ccc(Cl)c(Cl)c2)c(C)c1NC(=O)c1noc2c1CCCCC2	CHRM1 PAM 27
COc1ccc(C(CC(=O)c2ccccc2)S(=O)(=O)c2ccc(C)cc2)cc1 (stereo not drawn)	none
Nc1ncnc2c1ncn2[C@@H]1O[C@H](CNC(=O)[C@@H]2C[C@H](F)CN2)[C@@H](O)[C@H]1O	none
O=C(CCN1C(=O)/C(=C/c2ccccc2F)SC1=S)NCCc1ccc(O)cc1	M1 ag parental 16, M1 antag 32
O=C(CN1CCCC1)NC(c1ccccc1)c1ccccc1	M1 antag 69
O=C(c1cccc(Cl)c1)N1CCN(Cc2ccncc2)CC1	CHO-K1 Ca antag 25
CCC1CCCCN1CCCNS(=O)(=O)c1ccc2c(c1)oc(=O)n2C (stereo not drawn)	none
O=C(CN1CCOCC1)N1CCOCC1	none
Brc1ccc(C2=CC(c3cccs3)n3ncnc3N2)cc1 (stereo not drawn)	M1 ag parental 33, CHRM1 agonist 28
CN(C)Cc1cc(C(C)(C)c2ccccc2)ccc1O	M1 antag 43
CCCCOc1ccc(C(=O)N2CCCC2C(=O)O)cc1 (stereo not drawn)	none
CC(Sc1nnc(-c2cccnc2)n1-c1ccccc1)C(=O)NCc1ccc2c(c1)OCO2 (stereo not drawn)	none
CCCCNC(=O)c1nc(C2CCN(S(=O)(=O)c3ccc(F)c(F)c3)CC2)oc1-c1ccccc1	none
CCCCn1c(=O)[nH]c2nc3cc(N)ccc3nc2c1=O	M1 ag parental 24.4, CHRM1 agonist 25.3
CCCN1C(=O)c2cccc3c(N4CCCCC4)ccc(c23)C1=O	none
CC1(CCc2ccc3c(c2)OCO3)NCCc2c1[nH]c1ccccc21 (stereo not drawn)	M1 ag parental 20.7
CCOc1cc(/C=N/n2cnnc2)ccc1OC(=O)c1cccc([N+](=O)[O-])c1	CHO-K1 Ca antag 31
Fc1ccc(-c2[nH]ncc2CN2CCN(c3ccc(F)cc3)CC2)cc1	CHRM1 agonist 16.8
CCN(C[C@H]1N[C@@](Cc2ccccc2)(C(=O)OC)[C@H]2C(=O)N(C)C(=O)[C@@H]12)S(=O)(=O)c1ccc(C(F)(F)F)cc1	M1 antag 41.4
CCc1sc(C(=O)NCCc2ccc(S(N)(=O)=O)cc2)cc1Br	CHO-K1 Ca antag 29
O=C(c1cc(=O)[nH]c2ccccc12)N1CCN(S(=O)(=O)c2ccc3ccccc3c2)CC1	CHO-K1 Ca antag 25.6
CN(C)S(=O)(=O)c1ccc(Cl)c(NC(=O)CSc2nc3c(cc2C#N)C(=O)CCC3)c1	M1 ag parental 16.6
COc1ccc(-c2cc(C(F)(F)F)nc(SCc3cccc(C(=O)O)c3)n2)cc1	none
COCc1cc(C)nc(SCC[N+](C)(C)CC(=O)c2ccc(Br)cc2)c1C#N	M1 antag 70.4
CC1CCCN(CCCNC(=O)c2ccc3c(c2)N(Cc2cccc(Cl)c2)C(=O)c2ccccc2S3=O)C1 (stereo not drawn)	M1 antag 40
Cc1ncc(CN2CCCC(CCC(=O)NCc3ccc(F)c(F)c3)C2)s1 (stereo not drawn)	none
COCC(=O)N1CCC2CC1c1c(-c3ccc(C(F)(F)F)cc3)cccc12 (stereo not drawn)	none
COc1ccc(CNc2ncnc3sccc23)cc1OC	M1 ag parental 16.4
COc1cc2c(cc1OC)[C@H](C)N(C(=O)NCc1ccccc1)CC2	none
Cc1ccc(OCCn2cc(/C(N)=N/O)c3ccccc32)cc1C	CHO-K1 Ca antag 28.3
Cc1cc2c(sc3ccccc32)c(C)n1	none
O=C(O)c1cn(Cc2ccccc2)c2ccccc2c1=O	CHRM1 agonist 82, M1 antag 62
CC(C)CCC(CCN1CCOCC1)c1ccc2c(c1)OCO2 (stereo not drawn)	none
S=c1[nH]nc(COc2ccccc2)n1Cc1ccccc1	none
OCCCNCc1ccc(N(c2ccccc2)c2ccccc2)cc1	M1 antag 71
CCN(CC)CCNC(=O)c1ccc(NC(=O)c2cccc(S(=O)(=O)N3CCc4ccccc43)c2)cc1	M1 antag 100
O=C(Nc1cc(Cl)cc(Cl)c1)c1cccc(OC(F)F)c1	CHO-K1 Ca antag 27
CCOC(=O)N1CCC(N2CCCC(CO)(Cc3ccccc3C)C2)CC1 (stereo not drawn)	M1 antag 26.3
CCOC(=O)C1CCN(C(=O)CCC(=O)NCCc2ccc(Cl)cc2)CC1	none
CC(C)N1CCCC(C)(C(=O)Nc2ccccc2)C1 (stereo not drawn)	none
COc1ccc(Cc2c(C(C)(C)C)nc3c(C)cc(Br)cn23)c(C)c1	CHO-K1 Ca antag 25
C[C@H](CO)N1C[C@H](C)[C@@H](CN(C)C(=O)Nc2ccc(C(F)(F)F)cc2)Oc2c(NC(=O)Nc3ccc(C(F)(F)F)cc3)cccc2C1=O	none
COc1ccc(CN2CCNC(=O)C2CC(=O)NCC2CCOCC2)c(F)c1 (stereo not drawn)	none
COc1ccccc1-c1sc2cc3c(cc2c1-c1ccc(OCCN2CCOCC2)cc1)OCO3	M1 antag 25
O=C(O)c1ccccc1/C=N/NC(=O)C1CCCCC1	none
Cc1ccc(C(=O)NCC(=O)OCC(=O)Nc2cc(S(=O)(=O)N3CCOCC3)ccc2C)cc1	none
COc1cccc(NC(=O)Nc2nc(SC(C)(C)C)ns2)c1	CHO-K1 Ca antag 24, M1 ag parental 19, M1 antag 37
Cn1c(=O)[nH]c2c(nc(-c3ccc(Cl)cc3)n2C)c1=O	CHO-K1 Ca antag 29
CC(NC(=O)COC(=O)Cc1ccsc1)c1ccccc1 (stereo not drawn)	M1 ag parental 18
OC1(c2cccs2)CN(c2ccccc2)C2=[N+]1CCCC2 (stereo not drawn)	none
O=[N+]([O-])c1cc(S(=O)(=O)NCCCN2CCOCC2)ccc1Cl	none
FC(F)Sc1ccc(-n2c(-c3ccc(Cl)cc3)c[n+]3c2CCC3)cc1	M1 antag 61
COC(=O)CSc1nnc2n(C3CCCCC3)c(=O)c3c4c(sc3n12)CCCC4	none
C/C=C/c1ccc(OCC(=O)Nc2ccncc2)c(OC)c1	M1 ag parental 15.3
CCCCN1CCC(CN2C(=S)NC[C@@H]2CC(C)C)CC1	none
COc1ccc(/C=C/C(=O)NCCCN2CCCC2)cc1	M1 antag 41
COC(=O)c1ccc(CN2CCCC(C(=O)Nc3ccc(-c4ccn[nH]4)cc3)C2)cc1 (stereo not drawn)	CHRM1 agonist 36.5
O=C(NNC(=S)NC(=O)c1ccc(Br)cc1)c1cccc([N+](=O)[O-])c1	M1 ag parental 21, CHRM1 agonist 35
CCC(=O)c1cn(CC(=O)Nc2ccccc2)c2ccccc12	CHO-K1 Ca antag 25.5
CC(C)(C)OC(=O)CNC(=O)c1nc[nH]c1C(=O)NCc1ccc(CNC(=O)OC(C)(C)C)cc1	M1 antag 34.2
CC(Oc1ccccc1)C(=O)N1CCN(c2ncccn2)CC1 (stereo not drawn)	none
